High-throughput results from PubChem BioAssay.
In the library only some 6.1% were active in any assay of this set; here they are far more common.
D3 ag = D3 dopamine receptor (human) agonism; P35462; D3R DiscoveRx beta-arrestin cells, luminescence, 90 min; max activation, %; AID 652048; 0.58% of 410,000 active; in the data active means max activation above about 30%; further: 0% is about no effect
Target sequence (P35462 whole entry, looked up): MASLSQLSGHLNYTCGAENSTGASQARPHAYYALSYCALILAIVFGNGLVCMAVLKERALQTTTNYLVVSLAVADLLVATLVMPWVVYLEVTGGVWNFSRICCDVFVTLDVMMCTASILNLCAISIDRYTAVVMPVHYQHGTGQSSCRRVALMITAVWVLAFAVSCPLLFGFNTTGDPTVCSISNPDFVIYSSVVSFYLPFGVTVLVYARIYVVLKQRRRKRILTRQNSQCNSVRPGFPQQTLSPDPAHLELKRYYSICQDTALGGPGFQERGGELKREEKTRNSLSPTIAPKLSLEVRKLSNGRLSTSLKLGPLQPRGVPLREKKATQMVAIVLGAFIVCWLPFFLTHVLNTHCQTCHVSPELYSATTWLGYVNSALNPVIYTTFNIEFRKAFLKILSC
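Agonist-mode cell screen: cells plated at 1500/well and incubated overnight at 37 °C, then exposed to library compounds for 90 min at 37 °C. Detection reagent was added for 30–60 min at room temperature, and luminescence was read.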
D1 PAM = potentiators of human D1 dopamine receptor; P21728; HEK293 TREx D1 cells, calcium flux, dopamine EC20 potentiation; potentiation, % at 10 µM; 0.036% of 360,000 active; AID 504651; in the data active means potentiation above about 30%; further: 0% is about no effect
D1 antag = human D1 dopamine receptor antagonism. P21728. HEK293 TREx D1 cells, calcium flux, dopamine EC80; hits give low values. activity change, negative = inhibition, % at 10 µM. 3.2% of 360,000 active. AID 504652; in the data active means activity change below about -30%; further: on the % scale 0 is the no-effect control and ±100 the full control effect
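Kinetic fluorescence of a calcium dye serves as the read-out. D1-expressing Hek293 Trex cells, induced overnight at 30 C, are exposed to compound for 180 s before an EC80 dopamine addition, then read 180 s further.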
D3 antag = D3 dopamine receptor (human) antagonism | P35462 | D3R cells, DiscoveRx beta-arrestin luminescence, antagonist mode; hits give low values | max response, negative = inhibition, % | 2.5% of 360,000 active | AID 652054; in the data active means max response below about -50%; inconclusive means no clear call, values can overlap the other calls; further: on the % scale 0 is the no-effect control and ±100 the full control effect
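Cells expressing the human receptor were seeded at 1500 cells/well, incubated overnight at 37 degrees C in 5% CO2, then exposed to library compounds with dopamine controls for 90 minutes at 37 degrees C before luminescent detection.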
D1 ag = agonists of human D1 dopamine receptor; 1% of 360,000 active; HEK293 T-REx D1 cells, calcium flux, agonist mode; activation, % at 2 µM; in the data active means activation above about 30%; further: 0% is about no effect
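Inducible HEK293 T-REx D1 cells, force-coupled to calcium signalling, were plated at 4000 cells/well with tetracycline and held overnight at 30 C. After no-wash calcium dye loading, compound-evoked calcium rise over 180 s flagged agonists.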
* = called active by the depositor; ! = repeats disagree.

For CCCCCCC(C)n1[nH]c(=O)c2c(C)cc(C)nc21 (centres undefined) the results were D3 ag -26, D1 PAM -4, D1 antag -1, D3 antag -2 and D1 ag 2.
For COc1ccccc1N1C(=O)C2C(C(=O)c3ccccc3)=NN(c3ccccc3OC)C2C1=O (centres undefined) the results were D3 ag 4, D1 PAM 0, D1 antag 8, D3 antag -6 and D1 ag 78*.
CC(C)c1ccc(NC(=O)c2ccc(NC(=O)CCS(=O)(=O)c3cccs3)cc2)cc1 was read as D3 ag 0, D1 PAM 0, D1 antag 8 and D1 ag 2.
`CCN1C(=O)[C@H]2[C@@H](c3ccccc3)N[C@]3(CCCN(Cc4ccccc4)C3=O)[C@H]2C1=O` gave D3 ag 6 and D3 antag 6.
Cc1nc(C)n(CC(O)COc2ccc3cc(Br)ccc3c2)n1 (centres undefined) was read as D3 ag 4, D1 PAM -11, D1 antag -32*, D3 antag -15 and D1 ag 47*.
Screening Cc1csc(NC(=O)c2cc3c(s2)CCCC3)n1 returned D3 ag 0, D1 PAM -12, D1 antag -44*, D3 antag 0 and D1 ag 11.
For Cc1nn(-c2cccc(Cl)c2)c2c1C(c1cccnc1)C(C#N)=C(N)O2 (centres undefined) the results were D3 ag 3, D1 PAM -1, D1 antag -36*, D3 antag -23 and D1 ag 7.
Screening CNC(=O)CSc1nnc(-c2cccc(S(=O)(=O)N3CCOCC3)c2)n1-c1ccc(F)cc1 returned D3 ag 0, D1 PAM -7, D1 antag -19, D3 antag 3 and D1 ag 1.
Cc1ccc(CCNC(=O)c2c(C)oc3ncnc(N4CCOCC4)c23)cc1 was read as D3 ag -7, D1 PAM 4, D1 antag -2 and D1 ag 4.
FC(F)(F)c1cnc(NNC(=S)Nc2cccnc2)c(Cl)c1 was read as D3 ag -11, D1 PAM 1, D1 antag 1, D3 antag -67* and D1 ag 3.
Screening CC[C@H]1OC(=O)[C@H](C)C(=O)[C@H](C)[C@@H](O[C@@H]2O[C@H](C)C[C@H](N(C)C)[C@H]2O)[C@](C)(OC)C[C@@H](C)C(=O)[C@H](C)[C@H]2N(CCCCn3cnc(-c4cccnc4)c3)C(=O)O[C@]12C returned D3 ag -5.
Screening COC(=O)C1=CN(C(C)C)C=C(C(=O)OC)C1c1cc2c(cc1Br)OCO2 returned D3 ag 33*, D1 PAM -5, D1 antag -26, D3 antag 27 and D1 ag -3.
COc1ccc(C(=O)c2[nH]c(N)c(C(=O)NCCc3c[nH]c4ccccc34)c2-c2ccc(Cl)c(F)c2)cc1 was read as D3 ag 4 and D3 antag 31.
CC(=O)NC(c1cccc(F)c1)c1nc(-c2cnn(C)c2)cs1 (centres undefined) was read as D3 ag -25 and D3 antag -53*.
Screening COc1ccc(NC(=O)c2sc(SC)nc2N)cc1 returned D3 ag 1, D1 PAM -3, D1 antag -2, D3 antag 7 and D1 ag 0.
`Nc1nc2ccc(OC(F)(F)F)cc2s1` gave D3 ag 1, D1 PAM 2, D1 antag -32*!, D3 antag -10 and D1 ag 0.
CCCCNC(=S)Nc1ccc(SC(F)F)cc1 was read as D3 ag -7, D1 PAM -8, D1 antag -42*, D3 antag inconclusive and D1 ag 17.
For Cc1ccc2oc(C(=O)NCc3ccc(S(N)(=O)=O)cc3)cc(=O)c2c1 the results were D3 ag 0, D1 PAM 7, D1 antag 0, D3 antag 2 and D1 ag 0.
Screening CC(Oc1ccc(Br)cc1)C(=O)NCC(C)(C)N1CCOCC1 (centres undefined) returned D3 ag 0, D1 PAM -6, D1 antag -19, D3 antag -7 and D1 ag 6.
`CN1CCN(C(=S)c2cn(Cc3ccc(Br)cc3)c3ccccc23)CC1` gave D3 ag -8, D1 PAM -4, D1 antag 10, D3 antag -88* and D1 ag 10.
Screening CCN(CC)S(=O)(=O)c1ccc(C(=O)OCC(=O)NC2CCCC2)cc1 returned D3 ag 3, D1 PAM -8, D1 antag -21, D3 antag 0 and D1 ag 9.
